In experiment [1] the test system is Human papillomavirus type 1a protein E7 (residues 44-93). The experiment is described as follows: HPV1a E7 fragment binders on microarrays, primary screen, biochemical, small-molecule microarray, residues 44-93, 635 nm fluorescence (AID 1108).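 Further: E7 fragment applied at 1 µg/mL in TBST for 1 h at 4 C; score combines spot fluorescence with its signal to noise ratio.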 The conditions noted are these: small-molecule microarray binding, fluorescence 635 nm; higher = more signal.
Experiment [2] in a line: modulators of HCV replicon luciferase signal, primary screen, HCV replication inhibitor project, Huh7 cells, luciferase reporter (AID 1109).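 Further: huh7 hepatoma cells harbouring a luciferase neomycin HCV replicon reporter; luciferase luminescence as measure of HCV replicon replication; test concentration not given here.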 The conditions noted are these: 48 h, higher = more signal. In general terms: Replicon systems follow genome replication, usually without infectious particles.
The target in experiment [3] is Left-right determination factor 2 (Homo sapiens) (UniProt O00292). As to the kind of experiment: LEFTY2 binders on small-molecule microarrays, primary screen, biochemical, small-molecule microarray, 635 nm fluorescence scan (AID 1110). The conditions noted are these: LEFTY2 binding, higher = more signal.
Chain of Left-right determination factor 2 (Homo sapiens) (O00292 whole entry, looked up): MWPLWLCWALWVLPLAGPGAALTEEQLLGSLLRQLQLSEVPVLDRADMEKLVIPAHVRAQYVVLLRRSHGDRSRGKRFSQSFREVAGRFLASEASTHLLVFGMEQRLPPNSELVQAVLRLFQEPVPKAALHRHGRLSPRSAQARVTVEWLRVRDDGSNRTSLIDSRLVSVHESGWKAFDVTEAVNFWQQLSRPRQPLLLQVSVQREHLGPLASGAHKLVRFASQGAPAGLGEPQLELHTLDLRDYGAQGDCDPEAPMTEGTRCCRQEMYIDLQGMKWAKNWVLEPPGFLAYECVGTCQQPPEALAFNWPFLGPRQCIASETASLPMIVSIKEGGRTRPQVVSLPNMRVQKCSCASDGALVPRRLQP
The target in experiment [4] is Calmodulin-1 (Homo sapiens) (UniProt P0DP23). As to the kind of experiment: CALM1 binders on microarrays, EGTA buffer, profiling panel, biochemical, small-molecule microarray, Cy5-labelled CALM1 (AID 1111).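 Further: labelled calmodulin applied in Tris saline Tween buffer holding calcium plus EGTA and DTT.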 The conditions noted are these: Cy5-CALM1 binding fluorescence, higher = more signal.
Experiment [5] has the same target. As to the kind of experiment: calcium-bound CALM1 binders on microarrays, profiling panel, artefact control for SMM control-protein annotation, biochemical, small-molecule microarray, Cy5-labelled CALM1, plus calcium (AID 1112).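 Further: score merges spot fluorescence with signal to noise from triplicate slides.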 The conditions noted are these: Cy5-CALM1 binding fluorescence, higher = more signal.
The nature of experiment [6]: small-molecule microarray binders of probe aWnt5a, primary screen, biochemical, biotinylated probe, 635/667 nm fluorescence (AID 1113).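 Further: score merges 667 nm fluorescence intensity with signal-to-noise per printed feature.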 The settings on record: higher = more signal.
Experiment [7] in a line: small-molecule microarray binders of probe aShh, primary screen, biochemical, biotinylated probe, 635/667 nm fluorescence (AID 1114).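 Further: probe is biotin-labelled aShh protein from a stem cell growth factor screen; measures binding of labelled protein to compounds printed on the slide; score merges feature fluorescence at 667 nm with signal-to-noise.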 The conditions noted are these: higher = more signal.
Experiment [8] is described as follows: small-molecule microarray binders of probe aNog, primary screen, biochemical, biotinylated probe, 635/667 nm fluorescence (AID 1115).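 Further: probe is biotinylated aNog protein used at 0.15 µg/mL for 1 h at 4 C; z-score combines 667 nm fluorescence of each spot with its signal to noise.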 The settings on record: higher = more signal.
Experiment [9] concerns the target Torsin-1A-interacting protein 1 (Homo sapiens) (UniProt Q5JTV8). The experiment is described as follows: LAP1 binders from COS7 cell lysate, primary screen, small-molecule microarray, 635/667 nm fluorescence (AID 1116). The conditions noted are these: COS7-hLAP1 lysate binding, 635 nm fluorescence, higher = more signal.
The target of experiment [10] is Alpha-bungarotoxin (Bungarus multicinctus) (UniProt P60615). As to the kind of experiment: alpha-bungarotoxin binders on microarray, profiling panel, artefact control for SMM control protein annotation, biochemical, small-molecule microarray, Alexa647 label, 635/667 nm fluorescence (AID 1117). The conditions noted are these: alpha-BTX-A647 binding fluorescence, higher = more signal.
Chain of Alpha-bungarotoxin (Bungarus multicinctus) (P60615 whole entry, looked up): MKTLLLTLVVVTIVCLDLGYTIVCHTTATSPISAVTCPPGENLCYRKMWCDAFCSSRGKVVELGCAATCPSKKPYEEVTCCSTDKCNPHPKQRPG

The target of the next experiment is Albumin (Bos taurus) (UniProt P02769). The experiment is described as follows: bovine serum albumin binders on microarray, profiling panel, artefact control for SMM control protein annotation, biochemical, small-molecule microarray, Alexa647 label, 635/667 nm fluorescence (AID 1118).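 Further: score merges 667 nm emission intensity and signal-to-noise per printed compound spot.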 The settings on record: BSA-A647 binding, fluorescence 635 nm, higher = more signal.
Chain of Albumin (Bos taurus) (P02769 whole entry, looked up): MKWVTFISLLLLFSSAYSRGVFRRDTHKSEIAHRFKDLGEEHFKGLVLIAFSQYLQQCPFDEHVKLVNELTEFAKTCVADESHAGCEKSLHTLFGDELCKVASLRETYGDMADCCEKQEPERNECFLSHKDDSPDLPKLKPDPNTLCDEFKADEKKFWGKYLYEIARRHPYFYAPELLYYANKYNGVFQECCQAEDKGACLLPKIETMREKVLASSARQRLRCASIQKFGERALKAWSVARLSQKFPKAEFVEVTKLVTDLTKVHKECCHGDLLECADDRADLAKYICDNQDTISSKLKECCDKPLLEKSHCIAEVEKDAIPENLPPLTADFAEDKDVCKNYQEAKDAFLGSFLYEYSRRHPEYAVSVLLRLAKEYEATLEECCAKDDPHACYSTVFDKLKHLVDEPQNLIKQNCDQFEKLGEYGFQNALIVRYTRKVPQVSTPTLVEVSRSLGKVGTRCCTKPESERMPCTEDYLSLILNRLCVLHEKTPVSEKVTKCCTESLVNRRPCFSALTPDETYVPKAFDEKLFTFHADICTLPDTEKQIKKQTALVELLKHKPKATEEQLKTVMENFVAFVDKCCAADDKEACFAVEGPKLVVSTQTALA

The nature of experiment [11]: small-molecule microarray binders of probe aXIP, primary screen, biochemical, NeuroSMM set, 635/667 nm fluorescence (AID 1119).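 Further: probe is the protein aXip251-270 applied at 1 µg/mL to compound-printed slides; binding of probe to printed compounds measured as 667 nm fluorescence plus signal to noise.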 The settings on record: higher = more signal, called active from +8 up or from −8 down.
The nature of experiment [12]: small-molecule binders of probe aNOTCH3, primary screen, biochemical, small-molecule microarray, 635/667 nm fluorescence (AID 1120).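 Further: probe is a biotin-tagged antibody raised against NOTCH3 rather than NOTCH3 protein; score merges spot fluorescence near 667 nm with spot signal to noise.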 The settings on record: higher = more signal.
Experiment [13] is described as follows: small-molecule binders of probe aNOTCH2, primary screen, biochemical, small-molecule microarray, 635/667 nm fluorescence (AID 1121).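 Further: score merges feature fluorescence read at 667 nm with its signal to noise.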 The conditions noted are these: higher = more signal.
For experiment [14], the target named is Carbonic anhydrase 2 (Homo sapiens) (UniProt P00918). As to the kind of experiment: CAII small-molecule binders, profiling panel, biochemical, small-molecule microarray, Alexa647-labelled CAII (AID 1122). The settings on record: CAII-A647 binding fluorescence, higher = more signal.
Experiment [15] is described as follows: COS7 lysate on small-molecule microarray, probe aHis, 635 nm (AID 1123).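 Further: z-score combines 667nm fluorescence intensity with signal-to-noise per printed compound spot.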 The settings on record: COS7 cell lysate, fluorescence, higher = more signal.
Experiment [16] in a line: compound binding in COS7 lysate, probe aLAP1, primary screen, cell lysate, small-molecule microarray (AID 1124).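 Further: lysate comes from COS7 cells expressing LAP1 and is applied at 0.3 µg/mL; score merges spot fluorescence near 667 nm with signal-to-noise over triplicate slides.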 The conditions noted are these: probe aLAP1, fluorescence, higher = more signal.
The test system of another experiment is Sam68 (KHDRBS1). As to the kind of experiment: Sam68 small-molecule binders, primary screen, biochemical, small-molecule microarray, 635 nm fluorescence (AID 1125).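 Further: score merges 667 nm channel intensity with signal to noise over triplicate slides.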 The conditions noted are these: small-molecule microarray binding, higher = more signal.
The subject of experiment [17] is Chordin-like protein 2 (CHRDL2). The experiment is described as follows: CHRDL2 small-molecule binders, primary screen, biochemical, small-molecule microarray, 635 nm fluorescence (AID 1126).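 Further: printed compound slides probed with Chrdl2 protein at 4 µg/mL for 1 h at 4 C; score merges 667 nm emission intensity with signal to noise over three replicate slides.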 The conditions noted are these: small-molecule microarray binding, fluorescence 635 nm; higher = more signal.
In experiment [18] the target is Concanavalin-A (Canavalia ensiformis) (UniProt P02866). As to the kind of experiment: ConA small-molecule binders, primary screen, artefact control for SMM control protein annotation, biochemical, small-molecule microarray, Alexa647 label, 635 nm (AID 1127).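 Further: z combines 667 nm emission intensity with signal-to-noise across three replicate slides.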 The settings on record: ConA-A647 binding fluorescence, higher = more signal.
Chain of Concanavalin-A (Canavalia ensiformis) (P02866 whole entry, looked up): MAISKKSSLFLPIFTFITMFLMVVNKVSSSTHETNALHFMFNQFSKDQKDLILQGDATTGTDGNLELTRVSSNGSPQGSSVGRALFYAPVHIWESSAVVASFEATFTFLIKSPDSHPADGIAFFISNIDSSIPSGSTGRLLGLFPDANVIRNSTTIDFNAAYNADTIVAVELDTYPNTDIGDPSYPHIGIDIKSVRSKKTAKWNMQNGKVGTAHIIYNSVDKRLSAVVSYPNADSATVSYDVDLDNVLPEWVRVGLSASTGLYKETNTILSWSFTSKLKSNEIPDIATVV

Activity calls are given as the source filed them.

Chain of Torsin-1A-interacting protein 1 (Homo sapiens) (Q5JTV8 whole entry, looked up): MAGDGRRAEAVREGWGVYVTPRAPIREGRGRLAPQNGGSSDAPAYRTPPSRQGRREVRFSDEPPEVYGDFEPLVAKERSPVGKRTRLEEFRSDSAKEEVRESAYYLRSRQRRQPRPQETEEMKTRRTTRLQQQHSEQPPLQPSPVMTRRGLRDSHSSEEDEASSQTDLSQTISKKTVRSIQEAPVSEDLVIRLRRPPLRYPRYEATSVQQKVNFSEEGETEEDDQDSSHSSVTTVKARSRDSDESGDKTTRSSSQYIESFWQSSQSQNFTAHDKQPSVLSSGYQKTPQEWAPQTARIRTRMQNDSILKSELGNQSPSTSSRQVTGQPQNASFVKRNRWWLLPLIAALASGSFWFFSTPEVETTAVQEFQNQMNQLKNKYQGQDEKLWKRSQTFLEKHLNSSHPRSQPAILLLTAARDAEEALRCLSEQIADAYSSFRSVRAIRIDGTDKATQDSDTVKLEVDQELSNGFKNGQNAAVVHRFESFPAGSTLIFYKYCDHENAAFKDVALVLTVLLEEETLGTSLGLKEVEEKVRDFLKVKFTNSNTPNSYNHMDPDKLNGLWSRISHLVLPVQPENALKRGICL

Consider `CCOC(=O)[C@H]1C/C=C/C[C@H](C(=O)OCC)C(=O)O[C@H]2[C@@H](OC)O[C@H](CO)[C@@H](OC(=O)c3ccc(Br)cc3)[C@@H]2OC1=O`, for which the composite z-score in [1] is 0.215; in experiment [3] it was 0.466; in [4] it was 0.389; in [5], 0.502; in experiment [6] it was -0.0704; in [7], 0.134. Further, the composite z-score in experiment [8] was 0.0795; in [9] it was 0.863; in experiment [10], 0.369; with Albumin (Bos taurus), 0.184; in experiment [12], 0.037; in [13] it was -0.0956. The composite z-score in experiment [14] is 0.397; in [15] it was 0.306; in experiment [16], 0.435; in the experiment with Sam68 (KHDRBS1), -0.0942; in [17], 0.406; in experiment [18], 0.205. Moreover, the z-score in [2] was -2.74. Also, the composite Z-score in experiment [11] was 0.38 (inactive).

As for `C=CCN1Cc2ccccc2[C@@H]2OC(c3ccc(OCCCO)cc3)=N[C@]2(CCS(=O)(=O)c2ccccc2)C1=O`, the composite z-score was 1.33 in [1]; 0.954 in [3]; 0.804 in experiment [4]; -0.321 in [5]; -0.0009 in [6]; 0.377 in experiment [7]. Further, the composite z-score is 0.714 in experiment [8]; 1.58 in [9]; 1.42 in experiment [10]; -0.292 in the experiment with Albumin (Bos taurus); 0.233 in experiment [12]; -0.0664 in experiment [13]. Moreover, the composite z-score was determined as 0.254 in experiment [14]; 2.96 in experiment [15]; 0.725 in experiment [16]; 1.3 in the experiment on Sam68 (KHDRBS1); 1.03 in experiment [17]; 1.21 in experiment [18]. For the same compound, the z-score in [2] is -1.48. The composite Z-score in [11] was 0.187 (inactive).

For the compound `COCCCNC(=O)[C@@]1(Cc2ccccc2)N=C(c2ccc(OCCCO)cc2)O[C@H]1c1ccccc1CN=[N+]=[N-]`, the composite z-score in [1] amounted to 0.596; in experiment [3], 0.0508; in experiment [4] it was 2.14; in experiment [5] it was 0.451; in [6] it was 0.0445; in [7], 0.496. Further, the composite z-score in experiment [8] is 1.36; in experiment [9] it was 2.35; in [10] it was 2.23; with Albumin (Bos taurus), 0.884; in experiment [12], 0.217; in [13], 0.253. Besides, the composite z-score in [14] was 0.752; in [15], 2.78; in [16], 0.982; in the experiment on Sam68 (KHDRBS1), 1.32; in experiment [17], -1.1; in [18], 1.12. The same compound displayed a z-score in experiment [2] of -2.86. The composite Z-score in [11] was 0.294 (inactive).

In the case of `C=CC[C@@]1(C(=O)N2CCCCC2)N=C(c2ccc(OCCCO)cc2)O[C@@H]1c1ccccc1CN=[N+]=[N-]`, the composite z-score in experiment [1] is 1.48; in experiment [3], 0.0868; in experiment [4], 1.75; in experiment [5] it was 0.797; in experiment [6] it was 0.104; in [7], 0.57. Besides, the composite z-score is 1.18 in experiment [8]; 1.76 in [9]; 2.05 in experiment [10]; 0.866 with Albumin (Bos taurus); 0.244 in experiment [12]; -0.0505 in [13]. The composite z-score in experiment [14] is 0.671; in experiment [15], 3.13; in experiment [16] it was 1.06; in the experiment with Sam68 (KHDRBS1) it was 1.29; in experiment [17], -0.602; in [18] it was 1.04. The z-score in [2] was -2.39. Also, in experiment [11], the composite Z-score is -0.166 (inactive).

As for `Cc1ccc(S[C@]2(C(=O)NCC(C)C)CC(=O)N(Cc3cc(C(F)(F)F)cc(C(F)(F)F)c3)[C@@H]2c2ccc(CO)cc2)cc1`, the composite z-score was -0.716 in experiment [1]; -0.419 in experiment [3]; -0.909 in experiment [4]; -0.468 in experiment [5]; 0.168 in experiment [6]; -0.153 in experiment [7]. Also, the composite z-score in [8] is -0.468; in experiment [9], 0.489; in experiment [10], -0.0201; with Albumin (Bos taurus) it was 0.539; in experiment [12], -0.123; in [13], 0.0362. Besides, the composite z-score was 0.78 in experiment [14]; 0.586 in experiment [15]; 1.56 in experiment [16]; -0.309 with Sam68 (KHDRBS1); -0.256 in experiment [17]; -0.512 in [18]. Also, the z-score in experiment [2] is -0.297. The composite Z-score in experiment [11] is -0.0662 (inactive).
